The record followed here is PubChem BioAssay (NCI).

Compounds without any hit were thinned out: in the full panel of roughly 83,000, 20% have a hit.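 Plates (96-well) were seeded with cells, treated with compound at one concentration, and incubated for 48 hours before percent growth was determined.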 Unmarked numbers belong to inactive results. Calls of active or inactive are those of the source. How the source made its calls: active means growth percent below 10; inactive means the rest.

Holding throughout (experiment): NCI-60 one-dose screen, 48 h (100 = growth as untreated, 0 = no growth, -100 = all killed)
Common to all, as to conditions: 10 µM unless noted

In experiment [1] the test system is NCI-H23 lung.
Experiment [2] has as its system NCI-H226 lung.
Experiment [3] deals with NCI-H322M lung.
Experiment [4] has as its system HOP-62 NSCLC.
In experiment [5] the test system is NCI-H460 lung.
Experiment [6] relates to HOP-92 NSCLC.
The test system of experiment [7] is NCI-H522 lung.
The test system of experiment [8] is A549/ATCC NSCLC.
Experiment [9] has as its system 786-0 renal.
Experiment [10] deals with COLO 205 colon.

With `COc1cnc2c(c1)C(=O)c1c-2n(CCCCl)c(=O)c2ccncc12`, the growth in [1] was 58%; in experiment [2] it was 69.5%; in experiment [3], 78.4%; in experiment [4], 58.2%; in experiment [5] it was 18.6%; in [6], 110%. Moreover, the growth was 26.7% in experiment [7], 69.3% in experiment [8], 83.6% in experiment [9] and 19.7% in experiment [10].

Regarding `CNCc1cccc2c1OCCOCCOCCNS(=O)(=O)c1ccc(cc1)-c1cnc(N)c(n1)C(=O)N2`, the growth in [1] is 36.7%; in experiment [2] it was 24.5%; in experiment [3], 46.2%; in experiment [4], 26.4%; in experiment [5], 9.41% (active); in experiment [6], 61.7%. The growth is 9.67% (active) in experiment [7], 46.3% in experiment [8], 30.8% in experiment [9] and -18.7% (active) in [10].

On to `CCOC(=O)c1nn(CC(O)c2ccccc2)c(NC(=O)Nc2cccc(F)c2)c1C` (stereo not given), for which the growth in [1] was 108%; in experiment [2], 84.8%; in experiment [3], 98.9%; in experiment [4] it was 104%; in experiment [5], 96.3%; in experiment [6] it was 99.8%. For the same molecule, the growth is 84.7% in experiment [7], 87.9% in [8], 99.7% in experiment [9] and 106% in experiment [10].

With `CC1(C)[C@@H](O[C@@H]2OC[C@@H](O[C@@H]3O[C@H](CO)[C@@H](O)[C@H](O)[C@H]3O[C@@H]3OC[C@@H](O)[C@H](O)[C@H]3O)[C@H](O)[C@H]2O[C@@H]2O[C@H](CO)[C@@H](O)[C@H](O)[C@H]2O)CC[C@]2(C)[C@H]3CC[C@]45OC[C@@]6(CC[C@](C)(C=O)C[C@H]64)[C@H](O)C[C@@]5(C)[C@]3(C)CC[C@@H]12`, the growth in experiment [1] is -55.1% (active); in experiment [2] it was -65.2% (active); in [3], -86.9% (active); in experiment [4], -82.9% (active); in experiment [5], -63% (active); in experiment [6] it was -63.7% (active). Moreover, the growth in experiment [7] was -89.7% (active); in experiment [8] it was -73.6% (active); in [9] it was -75% (active); in experiment [10], -93.9% (active).

As to `C=CCN1C(=O)c2cccc3c(N4CCOCC4)ccc(c23)C1=O`, the growth was 8.01% (active) in [1]; -2.43% (active) in experiment [2]; -56.6% (active) in experiment [3]; 26.4% in [4]; 8.52% (active) in experiment [5]; 21.1% in [6]. For the same molecule, the growth is -1.11% (active) in experiment [7], 3.05% (active) in experiment [8], 26.2% in experiment [9] and -21.8% (active) in experiment [10].

For `CCNc1nc(O)c(/C=C2\C=Nc3ncccc32)s1`, the growth was -7.87% (active) in experiment [1]; 10.8% in experiment [2]; 5.83% (active) in [3]; -26.5% (active) in [4]; 2.41% (active) in experiment [5]; 4.42% (active) in experiment [6]. Also, the growth in [7] is -28.6% (active); in experiment [8], 11.1%; in experiment [9] it was 3.02% (active); in experiment [10], -33.3% (active).

Regarding `C=C(c1ccc(OC)c(/C=C/C(=O)c2ccc3c(c2)OCO3)c1)c1cc(OC)c(OC)c(OC)c1`, the growth in [1] is 15.9%; in [2], -40.4% (active); in [3] it was 35.1%; in [4], 36%; in experiment [5], 0.841% (active); in experiment [6] it was 12.7%. Also, the growth in experiment [7] was 5.55% (active); in experiment [8], 27.3%; in experiment [9], 12.6%; in experiment [10], 5.33% (active).

Take `Ic1ccccc1I`: the growth was 98.9% in experiment [1]; 90.5% in [2]; 126% in experiment [3]; 90.3% in [4]; 104% in [5]; 90.2% in experiment [6]. The growth in [7] was 100%; in experiment [8] it was 98.5%; in [9] it was 92%; in experiment [10], 127%.

`c1ccc2c(c1)CCCc1nnc3nc4ccccc4n3c1-2`: the growth in experiment [1] is 46.7%; in [2] it was 51.2%; in [3] it was 48.2%; in experiment [4] it was 34.8%; in [5], 25.8%; in experiment [6], -2.09% (active). Also, the growth was 55.6% in [7], 29.9% in experiment [8], 34.2% in experiment [9] and 12% in experiment [10].

In the case of `COc1cc(/C=C/C(=O)/C=C(O)/C=C/c2ccc(OC(=O)C34CC5CC(CC(C5)C3)C4)c(OC)c2)ccc1OC(=O)C12CC3CC(CC(C3)C1)C2`, the growth was 103% in experiment [1]; 93.6% in [2]; 102% in experiment [3]; 99.1% in [4]; 108% in experiment [5]; 110% in experiment [6]. Besides, the growth in experiment [7] is 94.8%; in experiment [8] it was 103%; in [9] it was 105%; in experiment [10], 112%.

`CCCC(CC)(C(=O)Nc1ccc2nc(C)cc(N)c2c1)C(=O)Nc1ccc2nc(C)cc(N)c2c1`: the growth is 94.1% in [1]; 97.8% in experiment [2]; 108% in [3]; 107% in [4]; 106% in experiment [5]; 117% in experiment [6]. Also, the growth in experiment [7] was 92%; in experiment [8], 98.3%; in experiment [9] it was 103%; in [10], 114%.

For `O=C(/C=C/c1ccc(Cl)cc1)c1cccc(OCCCOc2cccc(C(=O)/C=C/c3ccc(Cl)cc3)c2)c1`, the growth in experiment [1] was 102%; in experiment [2], 104%; in [3] it was 103%; in [4], 107%; in experiment [5] it was 102%; in experiment [6], 120%. Besides, the growth in experiment [7] was 96.2%; in experiment [8] it was 92.7%; in experiment [9], 102%; in experiment [10], 113%.

For `CC1(C)OB(O)c2cc(-c3nc4ccc5[nH]ncc5c4c4c3CCCC4)ccc21`, the growth is 62.8% in experiment [1]; 55% in [2]; 57% in [3]; 68.2% in experiment [4]; 34.1% in [5]; 73.9% in [6]. The growth was 77.9% in [7], 56.4% in [8], 66.1% in experiment [9] and 80.9% in [10].
